Screening data: PubChem BioAssay, National Center for Advancing Translational Sciences (NCATS)
Rows were chosen to be rich in hits. Some 14% of all compounds tested hit in one or more screens of this group.
LASV entry inh: blocks Lassa virus binding to or entry into cells; 1.2% of 300,000 active; Lassa virus pseudotype entry inhibition, cell reporter; Potency, µM (doses to about 37.9 µM), usual class: inhibitors; AID 540256; calls by dose curve; tested in HEK293 cells; note: nearly all actives have a fitted effect of over 50% in size
Pf growth 48h: inhibits P. falciparum growth in the first generation, 48 h; P. falciparum luciferase growth in erythrocytes, 48 h; Potency, µM (series often up to 28.7 µM), usual class: inhibitors; 5.9% of 310,000 active; AID 504832
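First compound was added to culture medium, then infected red cells at 0.1% parasitemia and 2% hematocrit (final). After incubation at 37 C under 5% CO2, luciferase detection reagent was dispensed and light output recorded.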
MARV entry inh: Marburg virus entry inhibition; 1.8% of 300,000 active; Marburg virus pseudotyped entry inhibition, cell reporter; Potency, µM (doses to about 37.8 µM), hits mostly inhibitors; AID 540276; calls by dose curve; tested in HEK293 cells
HCV inh: inhibitors of hepatitis C virus infection; Huh7.5.1 HCVcc-Cre infection, luciferase reporter, 44 h; Potency, µM (series often up to 41.8 µM), actives largely listed as inhibitors; 3.4% of 340,000 active
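Infectious HCVcc-Cre (~0.5 moi) was added to cells just after compound, with cells seeded 4 h earlier at 1,000 per well. Luciferase activity after 44 h culture reported infection; substrate was incubated 15 min at room temperature before reading.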
Pf growth 96h: P. falciparum growth inhibition at 96 hours | 6.9% of 320,000 active | Potency, µM (highest dose often 28.7 µM), most hits filed as inhibitors | P. falciparum luciferase reporter growth, 96 h | AID 504834
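Readout is luminescence from an integrated firefly luciferase in P. falciparum. Red cells, 2% hematocrit and 0.05% parasitemia final, were cultured with compound through two parasite generations (96 hours) at 37 C, 5% CO2.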
HCMV inh: inhibitors of human cytomegalovirus. HFF cells, HCMV-luciferase reporter, 72 h; active compounds read low. activity change, negative = inhibition, % at 57.5 µM. 4.5% of 410,000 active; in the data active = activity change below about -60%; inconclusive = no clear call, values can overlap the other calls; inactive = above about -39%
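Steps: HFFs plated, 16 h 37C; compounds added; HCMV-luciferase added to MOI 1 PFU/cell; 72 h 37C; OneGlo reagent, 5 min room temperature; luminescence read, normalized to controls.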
Large screens that a line does not name were inactive; ! = not active in a repeat. Unless noted, calls come from the whole dose curve; as a rule, active = well fitted inhibition curve with a large enough effect; inconclusive = small, poorly fitted or top-dose-only effect, or another doubt; inactive = no such curve, though single readings can be large or run the other way.

CCCN(CCC)Cc1c(C(=O)N/N=C/c2c[nH]c3ccccc23)nnn1-c1nonc1N	MARV entry inh inconclusive, Pf growth 96h 9.28µM
COc1ccccc1N1CCN(C(c2ccccc2Cl)c2nnnn2C(C)(C)C)CC1 (stereo not drawn)	LASV entry inh inconclusive, Pf growth 48h inconclusive, MARV entry inh inconclusive, Pf growth 96h inconclusive (no result: HCMV inh)
CC1(C)OC(=O)C(=CC2=NCCC2)C(=O)O1	none (no result: LASV entry inh, Pf growth 48h, HCV inh, Pf growth 96h, HCMV inh)
CN1C(=O)[C@@H](NC(=O)c2cc3ccccc3[nH]2)N=C(c2ccccc2)c2ccccc21	Pf growth 48h 15.1µM, Pf growth 96h 15.1µM (no result: LASV entry inh, MARV entry inh, HCV inh, HCMV inh)
O=C(Nc1ccc(F)c(Cl)c1)C1CCN(S(=O)(=O)c2ccc3[nH]c(=O)ccc3c2)CC1	LASV entry inh inconclusive (no result: Pf growth 48h, MARV entry inh, HCV inh, Pf growth 96h)
COc1ccc(C(=O)NC(C)CCc2ccccc2)cc1 (stereo not drawn)	none
O=C(NCc1ccc2c(c1)OCO2)c1ccccc1Cl	none (no result: Pf growth 48h, Pf growth 96h)
O=C(Nc1cccc2ccccc12)c1ccc(Br)o1	Pf growth 96h 14.7µM
CC(Oc1ccc2ccc(=O)oc2c1)C(=O)NCCN1CCOCC1 (stereo not drawn)	none (no result: LASV entry inh, MARV entry inh)
CCCC1NC(=O)c2cccnc2-n2c1nc1ccc(OC)cc1c2=O (stereo not drawn)	none (no result: LASV entry inh, Pf growth 48h, MARV entry inh, HCV inh, Pf growth 96h)
O=c1c2ccccc2sn1-c1ccccc1F	HCMV inh -108.7 (no result: LASV entry inh, Pf growth 48h, MARV entry inh, HCV inh, Pf growth 96h)
CCc1ccc(-c2nc(CS(=O)CC(=O)NCCCN3CCOCC3)c(C)o2)cc1 (stereo not drawn)	Pf growth 96h 7.4µM
CN1C[C@@H]2[C@@H]3C(=O)N(Cc4ccccc4)C(=O)[C@@H]3[C@](C)(C1=O)N2C(=O)c1ccc(Cl)cc1	none (no result: LASV entry inh, Pf growth 48h, MARV entry inh, Pf growth 96h)
COc1ccccc1CNC(=O)Cn1c(=O)oc2cc(S(=O)(=O)N3CCCC3)ccc21	Pf growth 48h inconclusive, HCMV inh -61!
C/C(N)=C(/C#N)C(=O)CSc1nnc(Nc2c(C)cccc2C)s1	Pf growth 48h inconclusive, MARV entry inh inconclusive, Pf growth 96h 11.7µM, HCMV inh -67.1!
CC1CC(C)CN(C(=O)COC(=O)CN2C(=O)c3ccccc3C2=O)C1 (stereo not drawn)	none (no result: Pf growth 48h, Pf growth 96h)
COc1cc(OC)cc(C(=O)Nc2ccc(NC(=O)c3ccco3)c(C)c2)c1	MARV entry inh inconclusive, HCV inh inconclusive
C/C(N)=C(/C#N)C(=O)CSc1nn(-c2ccc(Cl)cc2)c(=S)s1	Pf growth 48h inconclusive, Pf growth 96h inconclusive (no result: LASV entry inh, MARV entry inh)
CC(=O)C1(O)Cc2c(O)c3c(c(O)c2C(OC2CC(N)C(O)C(C)O2)C1)C(=O)c1c(O)cccc1C3=O (stereo not drawn)	Pf growth 48h 1.5µM, Pf growth 96h 0.85µM (no result: LASV entry inh, MARV entry inh, HCV inh, HCMV inh)
Cc1cc(=O)oc2cc(OCC(=O)N3CC(=O)Nc4ccccc43)c(Cl)cc12	Pf growth 48h 13.1µM, Pf growth 96h inconclusive (no result: LASV entry inh, MARV entry inh)
Cc1ccc2c(c1)-c1nc(-c3ccc4c(c3)NC(=O)CO4)cc(-c3ccc(Cl)cc3)c1CO2	none (no result: Pf growth 48h, HCV inh, Pf growth 96h)
Cc1ccnc(NC(=O)c2ccc(OCC3CCCO3)cc2)c1 (stereo not drawn)	LASV entry inh 6.31µM, MARV entry inh 3.55µM
FC(F)(F)c1cc(CO[C@H]2CCCN[C@H]2c2ccccc2)cc(C(F)(F)F)c1	MARV entry inh 14µM (no result: LASV entry inh, Pf growth 48h, HCV inh, Pf growth 96h, HCMV inh)
Nc1cccc(-c2nc3ncccc3o2)c1	LASV entry inh inconclusive
c1ccc(-n2ncc3c(NC[C@@H]4CCCO4)ncnc32)cc1	none (no result: LASV entry inh, Pf growth 48h, HCV inh, Pf growth 96h, HCMV inh)
Cn1c(SCC(=O)NCc2ccco2)nnc1-c1ccc(S(=O)(=O)N2CCOCC2)cc1	Pf growth 96h 12µM
CC(C)(CO)NCC(O)COc1ccc2c(c1)CCC2 (stereo not drawn)	none
Clc1ccccc1C(c1ccccc1)(c1ccccc1)n1ccnc1	LASV entry inh 6.5µM, Pf growth 48h 0.64µM, MARV entry inh 16µM, HCV inh inconclusive, Pf growth 96h 1.4µM, HCMV inh -70
CCc1ccc(OCc2nc(-c3ccc(OC)c(OC)c3)no2)c(Br)c1	MARV entry inh inconclusive (no result: Pf growth 48h, HCV inh, Pf growth 96h)
Cc1c(Cl)cccc1NC(=O)Cn1cnc(S(=O)(=O)N2CCCC2)c1	Pf growth 96h 7.38µM
Cc1cc(NCCCn2ccnc2)n2nc(C)c(-c3ccccc3)c2n1	HCV inh inconclusive, Pf growth 96h 12µM (no result: Pf growth 48h)
OC(Cc1cccc(Br)c1)c1ncc(-c2ccccc2C(F)(F)F)[nH]1 (stereo not drawn)	none (no result: LASV entry inh, Pf growth 48h, MARV entry inh, HCV inh, Pf growth 96h)
O=C(Nc1cccc(-c2cn3c(n2)SCC3)c1)c1ccc(Br)o1	Pf growth 96h 0.738µM, HCMV inh inconclusive
CN(C)c1ccc(C=NN2C(=O)CSC2=S)c(Cl)c1	none (no result: LASV entry inh, Pf growth 48h, MARV entry inh, HCV inh, Pf growth 96h)
COc1cccc(CNC(=S)NC2CCCC2)c1	HCV inh inconclusive, HCMV inh -61.4
O=C(Nc1nc(-c2ccc(F)c(F)c2)cs1)c1ccc(OCC2CCCO2)cc1 (stereo not drawn)	MARV entry inh inconclusive, HCV inh inconclusive, HCMV inh -69.3
CCN(CC)C(=O)CSc1nc2ccc(NC(=O)CSc3nnc(N)s3)cc2s1	LASV entry inh inconclusive, Pf growth 48h inconclusive, MARV entry inh inconclusive, HCV inh inconclusive, Pf growth 96h inconclusive
O=C(NCc1ccco1)c1ccccc1NS(=O)(=O)c1ccc2c(c1)OCCO2	Pf growth 48h 17µM, HCV inh inconclusive (no result: Pf growth 96h)
COc1ccc(OCC2c3cc(OC)c(OC)cc3CCN2C(=O)c2c(F)cccc2F)cc1 (stereo not drawn)	LASV entry inh inconclusive (no result: Pf growth 48h, MARV entry inh, HCV inh, Pf growth 96h)
O=C(CSc1ccsc1[N+](=O)[O-])NCc1ccco1	Pf growth 48h 12µM, Pf growth 96h inconclusive (no result: LASV entry inh, MARV entry inh)
COc1cccc(CNC(=S)NC2CC2)c1	Pf growth 96h inconclusive
CCCNC(=O)NC(=O)COC(=O)c1ccc(S(=O)(=O)N(C)c2ccccc2OC)cc1	MARV entry inh inconclusive
CN(C)CCNc1c2c(c(C#N)c3nc4ccccc4n13)CCCC2	Pf growth 48h inconclusive, MARV entry inh inconclusive, Pf growth 96h inconclusive
O=C(C1CC(=O)N(c2ccc(Cl)cc2)C1)N1CCC(c2nc3ccccc3[nH]2)CC1 (stereo not drawn)	Pf growth 48h 10.4µM, Pf growth 96h inconclusive
Cc1ccc(S(=O)(=O)c2cc3c(=O)n4ccccc4nc3n(CCc3ccccc3)c2=N)cc1	Pf growth 48h 2.1µM
